Only some compounds are listed: those with a hit (about 2.4% of all), similar ones and a draw of the others.
SmPrx2 inh: blocks S. mansoni peroxiredoxin 2 enzymatic activity; S. mansoni Prx2 activity coupled to TGR/GSH (TGR is thioredoxin glutathione reductase), NADPH fluorescence loss, qHTS; Potency, µM; hit rate 0.07% among 65,000; AID 448
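Prx2 inhibition was measured as reduced NADPH consumption when electrons flowed from NADPH through TGR and glutathione to Prx2 and H2O2. Plates were read kinetically over 8 min; enzyme reagents were held at 4 deg C during dispensing.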
AmpC nodet inh: inhibitors of E. coli AmpC beta-lactamase without detergent; AmpC nitrocefin hydrolysis, absorbance 480 nm, no detergent; Potency, µM (titrated, usually from 28.7 µM); hit rate 1.8% among 71,000; AID 585
Target sequence (P00811 whole entry, looked up): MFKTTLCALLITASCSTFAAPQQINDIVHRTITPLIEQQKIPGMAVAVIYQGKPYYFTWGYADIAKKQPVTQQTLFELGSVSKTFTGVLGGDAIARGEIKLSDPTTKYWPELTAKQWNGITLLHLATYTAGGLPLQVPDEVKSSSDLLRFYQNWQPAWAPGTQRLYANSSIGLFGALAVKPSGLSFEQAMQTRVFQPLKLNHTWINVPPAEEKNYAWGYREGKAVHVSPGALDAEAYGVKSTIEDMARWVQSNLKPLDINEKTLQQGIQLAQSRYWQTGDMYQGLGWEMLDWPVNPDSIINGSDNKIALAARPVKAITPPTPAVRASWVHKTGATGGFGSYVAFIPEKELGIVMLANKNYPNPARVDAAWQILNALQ
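Enzyme, pH 7.0 phosphate. Compound titrations were pre-incubated with AmpC for 15 min at room temperature before nitrocefin (stock 800 uM) addition; product formation was recorded at 480 nm every 20 s for 4 min.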
LT uptake inh: blocks cellular internalization of anthrax lethal toxin. AID 912. Potency, µM (series often up to 40 µM), actives largely listed as inhibitors. Cells, anthrax lethal toxin internalization, FRET ratio (460/530). hit rate 0.67% among 70,000; note: nearly all actives have a fitted effect of over 50% in size
AmpC det inh: blocks E. coli AmpC beta-lactamase in presence of detergent; P00811; purified AmpC, nitrocefin hydrolysis with detergent; Potency, µM (titrated, usually from 28.7 µM); hit rate 0.09% among 71,000; active = well fitted curve in the direction sought with a large enough effect; inconclusive = small, poorly fitted or top-dose-only effect
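E. coli AmpC (5.3 nM) in 20 mM phosphate pH 7.0 with 0.01% Triton X-100, preincubated 15 min RT with compound; nitrocefin (2 uL of 800 uM stock) hydrolysis followed by 480 nm absorbance every 20 s over 4 min.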
A number is an active result; 0 = inactive; ? = inconclusive; - = no result given; [ ] = dose if it differs, or a comment. Unless noted, calls come from the whole dose curve.

SMILES | SmPrx2 inh | AmpC nodet inh | LT uptake inh | AmpC det inh
CC(=O)OC[C@@H]1O[C@H](CCO/N=C(\C)CCN2CCc3nc(-c4ccccc4)c(-c4ccccc4)cc3C2)C=C[C@@H]1OC(C)=O | - | - | 0[8 µM] | -
CCOC(=O)N1CCN(c2nc(SC)nc3sc4c(c23)CC(C)(C)OC4)CC1 | 0 | ? | ? | ?
Cc1ccc(-c2nnc3n2N=C(c2ccccc2)CS3)cc1 | 0 | 0 | 0 | 0
O=C(Nc1cccc(Cl)c1)c1ccc2c(=O)n3c(nc2c1)CCCCC3 | 0 | 0 | 13µM | 0
O=C1OC(NC(=O)c2ccccc2)C(n2cc(CO)nn2)=C1Cl (configuration not stated) | 0 | 0 | 13µM | 0
NCCC[C@@H](CC(=O)N[C@@H]1CCCC[C@H]1C(=O)N[C@H](CC(=O)N[C@@H](CCC(=O)O)CC(=O)O)Cc1ccccc1)NC(=O)C[C@H](Cc1c[nH]c2ccccc12)NC(=O)[C@@H]1CCCC[C@H]1N | 0 | 0 | 0 | 0
CCc1ccc(Cn2nnc(C(=O)Nc3cccc(C)c3)c2N)cc1 | 0 | 3.98µM[single pt active] | 0 | 0
O=C(c1cc(C(F)(F)F)cc(C(F)(F)F)c1)N1CCC[C@@]2(CCN(Cc3ccccc3)C2)C1 | 0 | 0 | ? | 0
Cc1ccc(S(=O)(=O)C2(C(=O)Nc3cccnc3)CC2)cc1 | 0 | 4µM[single pt active] | 0 | 0
N[C@H](CCC(=O)N[C@H](CSN=O)C(=O)NCC(=O)O)C(=O)O | 0 | 0 | 0 | 0
Cn1c(=O)c2cc(S(=O)(=O)N3CCOCC3)ccc2n(C)c1=O | 0 | 0 | 0 | 0
CC(C)C(NS(=O)(=O)c1ccc2c(c1)oc(=O)n2C)C(=O)N1CCN(C2CCCCC2)CC1 (configuration not stated) | 0 | 0 | 0 | 0
COc1ccccc1CNc1nc(-c2cccc(C#N)c2)nc2ccccc12 | 0 | ? | ? | 0
O=C(NCCN1CCOCC1)N1CCOCC1 | 0 | 0 | 0 | 0
COc1ccc(OCc2nnc3n2N=C(c2ccc(OC)cc2)CS3)cc1 | 0 | 4µM[single pt active] | 0 | 0
CCN(CC)c1ccc(C(=O)Nc2cccc(F)c2)cc1 | 0 | 0 | 10µM | 0
C[C@@]12CCC(=O)C=C1CC[C@@H]1[C@@H]2[C@H](O)C[C@]2(C)[C@@H]1CC[C@]2(O)C(=O)COC(=O)CCC(=O)O | 0 | 0 | 0 | 0
COc1ccccc1NC(=O)C1(C)Cc2ccccc2C(=O)O1 (configuration not stated) | 0 | 4µM[single pt active] | 0 | 0
Cc1ccc(Cl)cc1N | - | 0 | 0 | 0
COc1ccc(C(=O)Nc2ccc(Cl)cc2C(=O)NCc2ccco2)cc1OC | - | 0 | 7.9µM | 0
CCN(CCNC(=O)CC1Oc2ccccc2NC1=O)c1ccccc1 (configuration not stated) | 0 | 4µM[single pt active] | 0 | 0
Cc1ccc(CSc2nnc(Cn3c(=O)sc4ccccc43)n2C)cc1 | 0 | 0 | 0 | 0
Cc1noc(NS(=O)(=O)c2ccc(NC(=O)CCn3c(=O)oc4ccccc43)cc2)c1C | ? | 0 | 0 | 0
COc1ccc(Nc2nc(N3CCCC3)nc3ccccc23)c(OC)c1 | 0 | 0 | 13µM | 0
CCCn1c(C)nc2c(N3CCCN(Cc4ccccc4)CC3)nc(C)nc21 | - | 0 | 0 | 0
SMILES | SmPrx2 inh | AmpC nodet inh | LT uptake inh | AmpC det inh
CCOC(=O)N1CCN(c2c(N3CCN(c4ccccn4)CC3)c(=O)c2=O)CC1 | 0 | 4µM[single pt active] | 0 | 0
COc1cccc(-c2nn(C)c3sc(C(=O)N4CCN(c5ccccn5)CC4)cc23)c1 | 0 | 0 | 10µM | 0
Cn1c(=O)oc2cc(S(=O)(=O)NC(Cc3ccccc3)C(=O)N3CCCCC3)ccc21 (configuration not stated) | 0 | 4µM[single pt active] | 0 | 0
Cn1c(Cn2c(=O)sc3ccccc32)nnc1SCC(=O)N1CCc2ccccc21 | 0 | 4µM[single pt active] | 0 | 0
c1ccc(-c2ccc(N3CC4(CCNCC4)C3)cc2)cc1 | 0 | 0 | 12.6µM | 0
O=C(O)c1cc2cc(Cc3cccnc3)ccc2o1 | 0 | 0 | 0 | 0
Oc1ccc2c3c1O[C@H]1c4c(c5ccccc5n4Cc4ccccc4)C[C@]4(O)[C@H](C2)N(CC2CC2)CC[C@@]314 | 0 | 0 | 25µM | 0
CC(C)(N)C(=O)N[C@@H]1C(=O)N2[C@@H]1SC(C)(C)[C@H]2C(=O)O | 0 | 0.5µM | 0[8 µM] | 1.3µM
